# Test results as given in the supplement of paper PMC8253809.
# Where “and” joins values, the source holds several entries; their conditions need not be identical. Identical values can stand only once.
# Tests used:
# Assay in all cases: growth inhibition (% activity, log2 RLU normalised to DMSO / staurosporine); higher = more growth inhibition
# Conditions in all cases: 33 µM
# DIPGX29 = system: DIPGX29 (H3.3 K27M diffuse intrinsic pontine glioma line)
# Procedure, shortened: (§1)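 Approved drugs were tested in triplicate at a single final concentration of about 33 μM for 7 days at 37 °C, 5% CO2, on pHGG cell lines and H9-derived neural stem cells. Readout was CellTiter-Glo luminescence, log2-transformed and scaled per plate to % activity between solvent and positive control wells. The median over replicates gives the growth-inhibition value.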
# DIPGX37 = system: DIPGX37 (H3.3 K27M diffuse intrinsic pontine glioma line)
# Procedure, shortened: as §1
# DIPGX7 = system: DIPGX7 (H3.3 K27M diffuse intrinsic pontine glioma line)
# Procedure, shortened: as §1
# DIPGX9 = system: DIPGX9 (diffuse intrinsic pontine glioma line)
# Procedure, shortened: as §1
# HGGX39 = system: HGGX39 (paediatric high-grade glioma line)
# Procedure, shortened: as §1
# HGGX6 = system: HGGX6 (H3.3 G34R paediatric high-grade glioma line)
# Procedure, shortened: as §1
# HNSC = system: HNSC
# Procedure, shortened: as §1
# SUDIPGIV = system: SUDIPGIV (diffuse intrinsic pontine glioma line)
# Procedure, shortened: as §1
# SUDIPGVI = system: SUDIPGVI (diffuse intrinsic pontine glioma line)
# Procedure, shortened: as §1
# SUDIPGXIII = system: SUDIPGXIII (diffuse intrinsic pontine glioma line)
# Procedure, shortened: as §1
Structure (SMILES),growth inhibition (DIPGX29),growth inhibition (DIPGX37),growth inhibition (DIPGX7),growth inhibition (DIPGX9),growth inhibition (HGGX39),growth inhibition (HGGX6),growth inhibition (HNSC),growth inhibition (SUDIPGIV),growth inhibition (SUDIPGVI),growth inhibition (SUDIPGXIII)
CNC(=C[N+](=O)[O-])NCCSCc1csc(CN(C)C)n1,-0.765%,-2.32%,-0.581%,0.0593%,0.382%,0.506%,-0.992%,-0.124%,0.207%,0.421%
O=C(c1ccc(OCCN2CCCCC2)cc1)c1c(-c2ccc(O)cc2)sc2cc(O)ccc12,8.18%,-0.349%,22.3%,1.84%,6.41%,7.69%,1.59%,0.509%,-4.3%,2.77%
c1ccc(-c2ccc(C(c3ccccc3)n3ccnc3)cc2)cc1 (stereo not given),3.65%,2.9%,5.02%,5.27%,9.63%,5.19%,11.5%,13.7%,2.63%,-0.141%
NC[C@H]1O[C@H](O[C@H]2[C@H](O)[C@@H](O[C@H]3O[C@H](CO)[C@@H](O)[C@H](N)[C@H]3O)[C@H](N)C[C@@H]2N)[C@H](N)C[C@@H]1O,-1.1%,-0.159%,-0.415%,-0.0629%,-1.03%,1.31%,-1.87%,-0.0713%,-0.514%,-17.5%
COc1ccc2c(c1)c(CC(=O)OCC(=O)O)c(C)n2C(=O)c1ccc(Cl)cc1,4.7%,5.04%,3.74%,5.54%,6.62%,4.04%,6.99%,-0.727%,5.09%,1.16%
Cc1cn([C@H]2C[C@H](N=[N+]=[N-])[C@@H](CO)O2)c(=O)[nH]c1=O,3.15%,3.86%,4.01%,3.46%,5.5%,1.53%,10.3%,3.31%,3.71%,-0.807%
CN1CCN(C2=Nc3ccccc3Oc3ccc(Cl)cc32)CC1,-0.96%,1.38%,-0.128%,1.22%,6.27%,-0.859%,1.57%,4.37%,-2.03%,0.859%
CC(C)(Oc1ccc(CCNC(=O)c2ccc(Cl)cc2)cc1)C(=O)O,1.81%,2.31%,1.05%,0.682%,1.23%,1.74%,1.59%,0.843%,2.49%,-16.6%
NC[C@@H]1O[C@H](O[C@H]2[C@@H](O)[C@H](O[C@@H]3[C@@H](O)[C@H](N)C[C@H](N)[C@H]3O[C@H]3O[C@H](CO)[C@@H](O)[C@H](O)[C@H]3N)O[C@@H]2CO)[C@H](N)[C@@H](O)[C@@H]1O,0.301%,2.89%,0.972%,0.973%,1.1%,1.84%,-2.1%,-0.26%,0.401%,0.0349%
C[C@]12CC[C@H](O)CC1=CC[C@@H]1[C@@H]2CC[C@]2(C)C(c3cccnc3)=CC[C@@H]12,-2.51%,-0.544%,0.888%,2.81%,3.94%,-0.894%,-6.23%,0.327%,-2.29%,-1.17%
N[C@@H]1CONC1=O,1.31%,-0.333%,0.738%,1.4%,0.732%,0.485%,-0.391%,-1.17%,1.19%,1.03%
CC(C)Cc1ccc(C(C)C(=O)O)cc1 (stereo not given),0.835% and -0.392%,2.64% and 0.0742%,2.15% and 0.0236%,1.07% and 0.0197%,2.25% and -0.715%,1.92% and 1.49%,-0.67% and 0.218%,-1.49% and -4.48%,2.09% and 0.812%,-0.0501% and 0.956%
NC(=O)c1cn(Cc2c(F)cccc2F)nn1,-1.15%,-0.27%,-2%,-1.13%,-1.24%,-1.04%,-2.69%,-1.85%,-0.117%,0.834%
CCCC1O[C@@H]2C[C@H]3[C@@H]4CCC5=CC(=O)C=C[C@]5(C)[C@H]4[C@@H](O)C[C@]3(C)[C@]2(C(=O)CO)O1 (stereo not given in full),2.07%,-0.133%,-1.11%,3.67%,3.05%,1.13%,-0.0191%,40.8%,-5.45%,18.8%
CC(C)(C)c1cc(C(C)(C)C)c(NC(=O)c2c[nH]c3ccccc3c2=O)cc1O,7.53%,4.87%,25.1%,8.47%,22.4%,15.2%,11.9%,9.36%,2.56%,2.28%
O=C[C@H](O)[C@@H](O)[C@H](O)CO,1.32%,0.386%,0.91%,1.55%,1.07%,1.49%,0.405%,-0.641%,-1.35%,-0.863%
O=P(O)(O)C(Cl)(Cl)P(=O)(O)O,0.766%,-0.716%,0.292%,1.96%,2.08%,-0.402%,0.239%,0.894%,2.08%,-0.0137%
CCCC(CCC)C(=O)O,-0.377% and 2.62%,2.62% and 1.47%,0.168% and 0.662%,-1.7% and -0.864%,1.15% and -1.14%,-4.05% and -2.44%,2.37% and 0.244%,1.52% and 0.0625%,0.818% and -1.61%,0.746% and 0.431%
CCC(CC)[C@H](NC(C)=O)[C@@H]1[C@H](O)[C@@H](C(=O)O)C[C@H]1NC(=N)N,-0.417%,-0.255%,-0.771%,-0.84%,-1.05%,-1.09%,-1.8%,-0.387%,-0.749%,2.27%
CC1=C(/C=C/C(C)=C/C=C/C(C)=C/C=C/C=C(C)/C=C/C=C(C)/C=C/C2=C(C)CCCC2(C)C)C(C)(C)CCC1,-2.65%,-1.75%,-0.22%,-2.07%,-4.95%,-2.28%,-2.5%,-5%,-7.28%,-0.475%
